Source: PubChem BioAssay AID624172 (National Center for Advancing Translational Sciences (NCATS), 2012)
The campaign covered roughly 380,000 compounds. About 25 (0.007%) were called active. Calls follow the shape of the dose curve; as a rule, active = well fitted activation curve with a large enough effect; inconclusive = small, poorly fitted or top-dose-only effect; inactive = no such curve, though single readings can be large or run the other way. Only a sample is shown. Square brackets hold non-standard residues; d marks the D form. Side chains are listed from the residue outwards. Peptide text beside a SMILES is read from it. * marks the point of attachment. X1 = CCC(C)C(N)C1=NC(C(=O)*)CS1; Orn = NCCC[CH](N)C(=O)O

The compounds below were run against Glucagon-like peptide 1 receptor (Homo sapiens) (UniProt P43220) (assay: qHTS of GLP-1 Receptor Agonists). Conditions: HEK293 GLP-1R CRE-luciferase, luminescence, 4-6 h, cells express a hypersensitive GLP-1R form; series mostly up to 45.6 µM.
Chain of Glucagon-like peptide 1 receptor (Homo sapiens) (P43220 whole entry, looked up): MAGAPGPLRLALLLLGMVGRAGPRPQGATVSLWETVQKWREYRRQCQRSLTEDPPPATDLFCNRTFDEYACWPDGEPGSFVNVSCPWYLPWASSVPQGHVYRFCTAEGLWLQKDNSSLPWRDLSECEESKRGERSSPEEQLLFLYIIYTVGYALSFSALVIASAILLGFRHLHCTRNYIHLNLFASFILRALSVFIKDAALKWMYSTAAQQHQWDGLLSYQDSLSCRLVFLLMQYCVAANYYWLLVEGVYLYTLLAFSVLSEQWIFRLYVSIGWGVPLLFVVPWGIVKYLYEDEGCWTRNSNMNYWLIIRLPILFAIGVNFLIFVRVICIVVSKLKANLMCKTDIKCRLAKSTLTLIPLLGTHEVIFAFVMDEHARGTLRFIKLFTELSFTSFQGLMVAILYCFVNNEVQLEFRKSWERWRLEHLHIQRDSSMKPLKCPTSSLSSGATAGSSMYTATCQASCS

outcome, inactive:
CC1(C)OC[C@@H](COC(=O)CCc2ccc(OC[C@@H](O)CNCCNC(=O)N3CCOCC3)cc2)O1
CCc1nc2onc(C)c2c(=O)n1CC(=O)O
CC1=C(C(=O)OCC2CCCCC2)C(c2c(F)cccc2Cl)CC(=O)N1 (centres undefined)
CCCCCn1c(CCNC(=O)c2ccc(F)cc2)nc2ccccc21
O=c1cc2nc(-c3ccccc3)nc(SCCOc3ccc(Cl)cc3)n2[nH]1
C[C@H]1C[C@H]2[C@@H]3CCC4=CC(=O)C=C[C@]4(C)[C@@H]3C(=O)C[C@]2(C)[C@@]1(O)C(=O)CO
COc1cc2c(cc1OC)CC(=O)N(CCCN(C)C[C@H]1Cc3cc(OC)c(OC)cc31)CC2
COc1cccc(CNC(=O)c2ccc3c(Cl)c4c(nc3c2)CCCC4)c1
COc1cccc(C(=O)NC2(C(F)(F)F)C(=O)Nc3c2c(=O)[nH]c(=O)n3-c2ccc(C)cc2)c1 (centres undefined)
Cc1ccc(C)c(N2CCN(C(=O)CN3C(=O)COc4ccc(S(=O)(=O)N5CCCCCC5)cc43)CC2)c1
CCn1cc(C(=O)N(C)Cc2ccccc2)c(=O)c2cc(S(=O)(=O)N3CCCCCC3)ccc21
Cc1cccc(Cc2c(C)nc3nc(SCc4ccccc4Cl)nn3c2C)c1
Oc1ccccc1-c1nc2ccc(Cl)cn2c1Nc1ccc2c(c1)OCCO2
COc1cc(C(=O)Nc2ccc(OCc3cc(=O)n4cc(C)sc4n3)cc2)cc(OC)c1OC
COc1ccc(NC(=O)C2CCCN(S(=O)(=O)c3cccc4nonc34)C2)cc1Cl (centres undefined)
CCC(C)[C@@H](N)C(=O)O (some centres undefined)
CCCc1c2oc(C(=O)O)cc(=O)c2cc2c(=O)cc(C(=O)O)n(CC)c12
CCCCCCCCCCCCCCCCO
O=S(O)CNc1ccc(S(=O)(=O)c2ccc(NCS(=O)O)cc2)cc1
CCCN(CC)[C@@H](CC)C(=O)Nc1c(C)cccc1C
CN1CC(O)c2cc(N=NC(N)=O)c(O)cc21 (centres undefined)
O=C(Cn1nc(C(F)(F)F)c2c1CCCC2)Nc1ccc(Cl)cc1
CCOc1ccc(OCC)c(NC(=O)CN(c2ccc(C)cc2)S(=O)(=O)c2c(C)n[nH]c2C)c1
CCOC(=O)c1ccc(NC2=CC(c3ccc(OCC)cc3)N(c3ccc(C(=O)OCC)cc3)C2=O)cc1 (centres undefined)
CN(Cc1ccccc1)c1ncnc2onc(-c3ccc(F)cc3)c12
O=C(Nc1ccc(O)cc1)c1ccccc1O
O=P(O)(O)OC[C@H](O)CO
COc1cccc(NC(=O)C2CCN(c3cc(C)nc4c(-c5ccc(Cl)cc5)c(C)nn34)CC2)c1
COC(=O)CC1Oc2ccccc2-n2cc(-c3ccccc3)nc21 (centres undefined)
CCOC(=O)c1cccc(NS(=O)(=O)c2cn(C)c(C)n2)c1
CCOc1ccc(N(CC)C(=O)C2CCN(S(=O)(=O)c3cccc4nonc34)CC2)cc1
COc1ccnc(C[S@@](=O)[C@@H]2Nc3ccc(OC(F)F)cc3N2)c1OC
O=C(Nc1c(-c2ccc(F)cc2)nc2ccccn12)c1cccc(F)c1
CC1(C)OC2CO[C@]3(COS(N)(=O)=O)OC(C)(C)OC3C2O1 (some centres undefined)
COC(=O)c1scc(-c2ccccc2)c1S(=O)(=O)Nc1ccccc1
COc1ccc(C)cc1NC(=O)C(=O)NCCc1sc(-c2cccc(C)c2)nc1C
COc1ccc(-c2noc(CCC(=O)N(C)c3ccccc3C)n2)cc1
C/C=C/C=N/NC(=O)c1ccncc1
COc1ccc2cc(CNc3ccc(OC)c(OC)c3)c(=O)n(CC(=O)Nc3ccccc3F)c2c1
COc1cc2[nH]c(C)c(CCN3CCN(c4ccccc4)CC3)c2cc1OC
COC(=O)C1=C(c2ccccc2)c2ccccc2S(=O)(=O)N1CC(=O)Nc1ccccc1C(F)(F)F
COc1cc(C(CC(=O)NCCC(C)C)N2Cc3ccccc3C2=O)cc(OC)c1OC (centres undefined)
CC1(C)[C@H](O[C@H]2O[C@H](C(=O)O)[C@@H](O)[C@H](O)[C@H]2O[C@@H]2O[C@H](C(=O)O)[C@@H](O)[C@H](O)[C@H]2O)CC[C@@]2(C)[C@H]1CC[C@]1(C)[C@H]2C(=O)C=C2[C@H]3C[C@@](C)(C(=O)O)CC[C@]3(C)CC[C@]21C
CCc1cccc(NC(=O)CSc2nccn2C)c1
CO[C@H]1C[C@@H](O[C@@H]2[C@@H](C)O[C@@H](O[C@@H]3/C(C)=C/CC4C[C@@H](C[C@]5(C=C[C@@H](C)[C@H](C6CCCCC6)O5)O4)OC(=O)[C@@H]4C=C(C)[C@@H](O)[C@H]5OC/C(=C\C=C\[C@@H]3C)[C@]54O)C[C@H]2OC)O[C@@H](C)[C@@H]1O
CCC(C)C(N)C1=NC(C(=O)NC(CC(C)C)C(=O)NC(CCC(=O)O)C(=O)NC(C(=O)NCCCCC2NC(=O)C(CC(N)=O)NC(=O)C(CC(=O)O)NC(=O)C(Cc3cnc[nH]3)NC(=O)C(Cc3ccccc3)NC(=O)C(C(C)CC)NC(=O)C(CCCN)NC2=O)C(C)CC)CS1 (stereo not drawn) (cyclo(DNK([Ile-Glu-Leu-X1])[Orn]IFH); configuration not given here)
COc1ccc(Cl)cc1NC(=O)Cn1c(=O)c2ccccc2n2nncc12
Cc1ccc(CNC(=O)Cn2c(=O)ccc3cc(S(=O)(=O)N4CCCC4)ccc32)cc1
CCc1ccccc1NC(=O)Cn1c(=O)n(-c2cccc(C)c2)c(=O)c2c1c1cc(OC)ccc1n2C
CCOc1ccc(NS(=O)(=O)c2ccc(N)cc2)nn1
Cc1ccc(-c2nnc(SCc3ccccc3C)o2)cc1
O=C(/C=C/c1cccc(F)c1)NC1CC1
CCOC(=O)c1ccccc1NC(=O)CCc1c(C)nc2c(c1C)c(=O)n(C)c(=O)n2C
Cc1cc(C)cc(NC(=O)Cn2c(=O)c3ccccc3n3nncc23)c1
FCOC(C(F)(F)F)C(F)(F)F
COc1ccccc1N1CCN(c2ncnc3onc(-c4ccc(F)cc4)c23)CC1
Cc1ccc(C)c(N2CCN(S(=O)(=O)c3ccc4c(c3)C(C(C)C)C(=O)N4)CC2)c1 (centres undefined)
NCCCCC(N)C(=O)O (centres undefined)
Cn1c(=O)nc2n(-c3ccc(Br)cc3)c3cccc(Cl)c3cc-2c1=O
Cc1ccc(-n2nnnc2CNC(=O)c2ccccc2C)cc1C
COc1ccc(NC(=O)Cn2c(=O)n(Cc3ccc(C(=O)NCc4ccccc4Cl)cc3)c(=O)c3ccccc32)cc1
Cc1cccc(NC(=O)CSc2nc3c([nH]c4ccccc43)c(=O)n2-c2cc(C)cc(C)c2)c1
CC1(C)OC2CC(=O)OC[C@@]23C1CC(=O)[C@]1(C)C3CC[C@@]2(C)C(c3ccoc3)OC(=O)C3O[C@@]321 (some centres undefined)
Cc1ccc(C(=O)CSc2nc(-c3ccccc3)nc3c2CCCC3)c(C)c1
